Source: PubChem
Most compounds without a hit are left out; they make up all but 7.1% or so of the library.
MCF10A rereplic – inducers of DNA re-replication in MCF 10A breast cells. MCF 10A DNA re-replication, Hoechst nuclear intensity, 48 h. Potency, µM (doses to about 46.1 µM), without a hit: top-dose activity, positive = re-replication, most hits filed as activators. hit rate 2.9% among 350,000. AID 624296; note: % of control where 0% means no effect; nearly all actives have a fitted effect of over 50% in size
AT treatment – potential ataxia-telangiectasia treatments restoring KAP-1 phosphorylation; Potency, µM (series often up to 57.5 µM), inactives show at the highest dose activation, actives largely listed as activators; hit rate 0.19% among 320,000; F2112 A-T fibroblasts, KAP-1 phosphorylation AlphaLISA; neocarzinostatin DNA damage 30 min before lysis; note: % of control where 0% means no effect; nearly all actives have a fitted effect of over 45% in size
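ATM-like activity read as KAP-1 phosphorylation via AlphaLISA donor/acceptor antibody pairs after lysis and 6 hr at 25C. Cells were ATM-null patient fibroblasts (F2112, hTERT), dosed 60 min, then exposed to the DSB inducer NCS for 30 min.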
SW480 rereplic – DNA re-replication induction in SW480 cells. hit rate 1.8% among 340,000. Potency, µM (series often up to 46.1 µM), without a hit: at the top dose re-replication activation, actives largely listed as activators. SW480 DNA re-replication, Hoechst DNA content imaging, 48 h; note: % of control where 0% means no effect; nearly all actives have a fitted effect of over 55% in size
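Hoechst fluorescence of nuclei (405 nm excitation, 500-530 nm emission) measured by plate-scanning imager after 48 hr compound exposure at 37 C; re-replication scored as increased number of nuclei with elevated intensity.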
ELG1 genotoxic – inducers of genotoxicity in HEK293T ELG1-luciferase cells | HEK293T ELG1-luciferase reporter, luminescence, 16 h | Potency, µM (highest dose often 46 µM), for inactives: at the top dose activity change, positive = activation, actives largely listed as activators | hit rate 1.3% among 330,000; note: % of control where 0% means no effect; nearly all actives have a fitted effect of over 60% in size
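16 hr compound incubation (37 °C, 5% CO2) of HEK293T cells carrying luciferase-tagged ELG1; luciferase then measured by ONE-Glo luminescence after 30 min at RT.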
ELG1 DNA repair – ELG1-dependent DNA repair inhibition. AID 504467. HEK293T ELG1-luciferase reporter, luminescence, 16 h; DNA damage induced by 5-fluorouridine. hit rate 2.3% among 330,000. Potency, µM (titrated, usually from 46.1 µM), for the others: at the top dose activity change, negative = inhibition, hits mostly inhibitors; note: % is set by controls: 0 for no effect and ±100 for the full control effect; nearly all actives have a fitted effect of over 55% in size
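Quantitative HTS, concentration-response format. 2,000 cells/well co-treated with 5-fluorouridine and compound, 16 hr in 5% CO2 at 37 °C; ONE-Glo luminescence read after 30 min.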
p53 reactivator – re-activators of mutant p53; AID 504706; Potency, µM (highest dose often 92.2 µM), for inactives: at the top dose activity change, positive = activation, actives largely listed as activators; H1299 p53-A138V BP100-luciferase reporter, luminescence, 24 h; hit rate 0.063% among 320,000; note: % of control where 0% means no effect; nearly all actives have a fitted effect of over 45% in size
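H1299 (p53-null), stable ts p53-A138V + BP100-Luc; 1000 cells/well, Opti-MEM/10% FBS; cpd 4 pt, 1:5; 24 h, 37 deg C, 5% CO2; detection reagent 10 min RT; luminescence.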
* = called active by the depositor; ? = inconclusive; · = no result shown; [ ] = another dose, or the depositor's remark. Calls come from the whole dose curve; as a rule, active = well fitted curve in the direction sought with a large enough effect; inconclusive = small, poorly fitted or top-dose-only effect, or another doubt; inactive = no such curve, though single readings can be large; an effect the other way counts as inactive or inconclusive. Potency is the fitted concentration of half-maximal effect.

SMILES	MCF10A rereplic	AT treatment	SW480 rereplic	ELG1 genotoxic	ELG1 DNA repair	p53 reactivator
CCCc1cc(C(=O)N/N=C/c2ccc(C)o2)c2ccccc2n1	?	-7.6%	?	-0.2%	7.2%	-0.7%
Cc1ccc(C(=O)CN(CCCC(N)=O)C(=O)c2ccncc2)cc1	5.2%	3.7%	?	2.5%	17.0%	4.9%
O=C(Nc1ccc(N2CCCC2=O)cc1)c1cccc(F)c1	-7.8%	0.6%	-7.7%	2.91µM*	?	?
COc1ccc(S(=O)(=O)N2CCCC(C(=O)NCc3cccnc3)C2)cc1OC (stereo unspecified)	4.4%	32.4%	?	-2.4%	-8.1%	-1.6%
CCN(CC)c1ccc(/C=N/NC(=O)c2cc(C)nc3ccccc23)cc1	?	14.9%	3.3%[9.22 µM]	12.9%	0.0%	-1.2%
CCN(c1ccccc1)S(=O)(=O)c1ccc(C(=O)N2CCN(c3ccccc3)CC2)cc1	16.2%	8.3%	9.0%	-2.3%	?	-5.6%
COc1cc(C2CC(=O)N(CC(=O)NCC3CCCO3)c3ccccc3S2)cc(OC)c1OC (stereo unspecified)	1.1%	-1.1%	-10.8%	-3.8%	-7.7%	-0.1%
CC(=O)c1ccc2c(c1)CC1(C2)Cc2cc3c(cc2C1)C(=O)CC3 (stereo unspecified)	4.11µM*	·	7.31µM*	·	·	·
CCn1c2ccccc2c2nnc(SCc3ccccc3)nc21	4.8%	14.0%	-7.6%	0.3%	-2.5%	3.3%
Cc1cc(C(=O)N/N=C/c2c(C)nn(-c3ccccc3)c2C)n[nH]1	3.3%	-4.8%	-4.0%	7.9%	?	5.1%
CN1C[C@@H]2[C@@H]3C(=O)N(Cc4ccccc4)C(=O)[C@@H]3[C@](C)(C1=O)N2C(=O)c1ccc(Br)cc1	-0.8%	·	-11.1%	·	·	·
C/C(=C\c1ccc(N)cc1)c1nc2ccccc2[nH]1	3.2%	7.6%	-12.5%	?	?	?
CC/C(=C/c1ccccc1)c1cccc2[nH]c3c(OC)cccc3c12	20.6µM*	?	10.9%	0.5%	-20.7%	-10.3%
O=S(=O)(NCc1ccccc1)c1ccc(S(=O)(=O)NCC2CCCO2)cc1 (stereo unspecified)	-1.9%	1.3%	?	-1.5%	5.9%	0.9%
Cc1cccc(C(=O)O/N=C(\N)Cc2ccc([N+](=O)[O-])cc2)c1	18.8%	2.3%	-2.6%[9.22 µM]	-2.9%	-10.2%	?
Cc1[nH]c2ccccc2c1C=NNC(=O)c1cc(-c2cccnc2)nc2ccccc12	?	9.4%	-14.7%	-9.2%	16.4µM*	-5.0%
COc1cc(OC)c(-c2nc(-c3ccncc3)no2)cc1OC	8.6%	4.7%	-13.0%	-2.8%	?	·
O=C1N=c2ccccc2=C1c1sc(=S)n(Cc2ccccc2Cl)c1O	1.3%	-5.8%	16.4µM*	-0.1%	-5.1%	1.3%
CC(C)COc1cccc(-c2cc(C(=O)N/N=C/c3ccncc3)c3ccccc3n2)c1	18.4µM*	-3.5%	3.9%	-8.2%	?	10.0%
CN(c1ccc(F)cc1)S(=O)(=O)c1ccc(Cl)c(C(=O)Nc2ccncc2)c1	?	-4.5%	-2.0%	-3.5%	11.6µM*	-6.5%
COc1ccc(C(CNC(=O)CCNS(=O)(=O)c2ccc(C)cc2)N2CCOCC2)cc1 (stereo unspecified)	12.1%	-0.1%	5.17µM*	-2.6%	19.6%	-6.5%
FC(F)(F)c1nc(-c2cccnc2)ncc1-c1nnnn1-c1ccccc1	8.2%	8.9%	10.1%	-14.3%	?	-0.9%
COc1ccc(NC(=O)COc2cccc(-n3cnnn3)c2)cc1Cl	-4.5%	-6.1%	6.51µM*	1.2%	?	3.5%
Cc1ccc(C2=NNC(c3cccc(F)c3)S2)cc1 (stereo unspecified)	8.0%	2.5%	-2.1%	-23.1%	?	34.7%
CC(=O)N1N=C(c2ccc(C)cc2)OC1c1ccc(C)cc1 (stereo unspecified)	0.2%	-3.2%	-0.3%	18.4µM*	?	15.4%
CC(NC(=O)COc1ccccc1Cl)c1ccccc1 (stereo unspecified)	4.9%	20.0%	?	-6.7%	-28.6%	-1.5%
